Source: PubChem BioAssay AID1159580 (chemical genetic matrix, 2015)
Screen size: about 5,500 compounds; about 2,000 (36%) were called active. Not shown: some 18% with an inconclusive outcome. No stated cut-off is given here; in the data, active means normalized growth mostly below about 0.91 (no sharp cut-off); inconclusive means no clear call, values can overlap the other calls; inactive means mostly above about 0.92. The list shows a part of the results.

Assay: chemical genetic growth profiling, strain panel (AID 1159580);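 further: tested at 20 µM; growth read once vehicle control cultures reached saturation at 30 °C; 1 = growth at the plate median or of vehicle wells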
Settings: growth OD
[1] = S. cerevisiae deletion strains, locus YHR030C, strain SLT2, stronger effect = lower value
[2] = S. cerevisiae deletion strains, locus YJL095W, strain BCK1, stronger effect = lower value

Measured: normalized growth

COc1ccc(-c2coc3c(O)c(O)c(OC)cc3c2=O)cc1
inactive: [1] 0.96 | S. cerevisiae deletion strains, locus YHR079C, strain IRE1, stronger effect = lower value 0.969 | [2] 0.955 | S. cerevisiae deletion strains, locus YJR066W, strain TOR1, stronger effect = lower value 0.912 | S. cerevisiae deletion strains, locus YLR113W, strain HOG1, stronger effect = lower value 0.955 | S. cerevisiae deletion strains, locus YNL183C, strain NPR1, stronger effect = lower value 0.888 | S. cerevisiae deletion strains, locus YOR231W, strain MKK1, stronger effect = lower value 0.971 | S. cerevisiae deletion strains, locus YPL256C, strain CLN2, stronger effect = lower value 0.953

COc1ccc(-c2coc3c(OC)c(O)ccc3c2=O)cc1
inactive: S. cerevisiae deletion strains, locus YBR021W, strain FUR4, stronger effect = lower value 0.951 | S. cerevisiae deletion strains, locus YBR229C, strain ROT2, stronger effect = lower value 0.92 | S. cerevisiae deletion strains, locus YCL029C, strain bik1, stronger effect = lower value 0.97 | S. cerevisiae deletion strains, locus YDL035C, strain GPR1, stronger effect = lower value 0.935 | S. cerevisiae deletion strains, locus YDL074C, strain BRE1, stronger effect = lower value 0.9 | S. cerevisiae deletion strains, locus YDL101C, strain DUN1, stronger effect = lower value 0.928 | S. cerevisiae deletion strains, locus YDL185W, strain tfp1, stronger effect = lower value 0.949 | S. cerevisiae deletion strains, locus YDL192W, strain arf1, stronger effect = lower value 0.931 | S. cerevisiae deletion strains, locus YDR101C, strain arx1, stronger effect = lower value 0.944 | S. cerevisiae deletion strains, locus YDR318W, strain mcm21, stronger effect = lower value 0.951 | S. cerevisiae deletion strains, locus YDR388W, stronger effect = lower value 0.965 | S. cerevisiae deletion strains, locus YDR502C, strain sam2, stronger effect = lower value 0.953 | S. cerevisiae deletion strains, locus YEL061C, strain CIN8, stronger effect = lower value 0.958 | S. cerevisiae deletion strains, locus YER110C, stronger effect = lower value 0.953 | S. cerevisiae deletion strains, locus YER155C, strain BEM2, stronger effect = lower value 0.997 | S. cerevisiae deletion strains, locus YER167W, strain BCK2, stronger effect = lower value 0.956 | S. cerevisiae deletion strains, locus YGL078C, strain dbp3, stronger effect = lower value 0.961 | S. cerevisiae deletion strains, locus YGL248W, strain PDE1, stronger effect = lower value 0.927 | S. cerevisiae deletion strains, locus YGR135W, strain pre9, stronger effect = lower value 0.931 | S. cerevisiae deletion strains, locus YGR252W, strain gcn5, stronger effect = lower value 0.826 | [1] 0.976 | S. cerevisiae deletion strains, locus YHR079C, strain IRE1 (second series), stronger effect = lower value 0.946 | S. cerevisiae deletion strains, locus YHR094C, strain hxt1, stronger effect = lower value 0.952 | S. cerevisiae deletion strains, locus YHR129C, strain ARP1, stronger effect = lower value 0.96 | S. cerevisiae deletion strains, locus YHR200W, strain rpn10, stronger effect = lower value 0.936 | S. cerevisiae deletion strains, locus YIL066C, strain RNR3, stronger effect = lower value 0.882 | S. cerevisiae deletion strains, locus YIL073C, strain SPO22, stronger effect = lower value 0.884 | S. cerevisiae deletion strains, locus YIL125W, strain kgd1, stronger effect = lower value 0.967 | S. cerevisiae deletion strains, locus YIR030C, strain dcg1, stronger effect = lower value 0.962 | [2] 0.813 | S. cerevisiae deletion strains, locus YJL134W, strain LCB3, stronger effect = lower value 0.968 | S. cerevisiae deletion strains, locus YJL168C, strain set2, stronger effect = lower value 0.963 | S. cerevisiae deletion strains, locus YJL187C, strain SWE1 (second series), stronger effect = lower value 0.916 | S. cerevisiae deletion strains, locus YJR043C, strain POL32, stronger effect = lower value 0.914 | S. cerevisiae deletion strains, locus YKL009W, strain mrt4, stronger effect = lower value 0.928 | S. cerevisiae deletion strains, locus YKL068W, stronger effect = lower value 0.946 | S. cerevisiae deletion strains, locus YKL085W, strain MDH1 (second series), stronger effect = lower value 0.944 | S. cerevisiae deletion strains, locus YKL085W, strain MDH1, stronger effect = lower value 0.944 | S. cerevisiae deletion strains, locus YKL190W, strain CNB1, stronger effect = lower value 0.958 | S. cerevisiae deletion strains, locus YLR039C, strain RIC1, stronger effect = lower value 0.861 | S. cerevisiae deletion strains, locus YLR058C, strain SHM2, stronger effect = lower value 0.931 | S. cerevisiae deletion strains, locus YLR102C, strain apc9, stronger effect = lower value 0.965 | S. cerevisiae deletion strains, locus YLR262C, strain YPT6, stronger effect = lower value 0.86 | S. cerevisiae deletion strains, locus YLR268W, strain sec22, stronger effect = lower value 0.942 | S. cerevisiae deletion strains, locus YLR330W, strain CHS5, stronger effect = lower value 0.953 | S. cerevisiae deletion strains, locus YLR342W, strain FKS1 (second series), stronger effect = lower value 0.86 | S. cerevisiae deletion strains, locus YLR371W, strain rom2, stronger effect = lower value 0.969 | S. cerevisiae deletion strains, locus YML016C, strain PPZ1, stronger effect = lower value 0.963 | S. cerevisiae deletion strains, locus YML032C, strain rad52, stronger effect = lower value 0.958 | S. cerevisiae deletion strains, locus YML124C, strain tub3, stronger effect = lower value 0.952 | S. cerevisiae deletion strains, locus YMR078C, strain ctf18, stronger effect = lower value 0.95 | S. cerevisiae deletion strains, locus YMR223W, strain ubp8, stronger effect = lower value 0.943 | S. cerevisiae deletion strains, locus YMR307W, strain GAS1, stronger effect = lower value 0.769 | S. cerevisiae deletion strains, locus YNL067W, strain RPL9B, stronger effect = lower value 0.918 | S. cerevisiae deletion strains, locus YNL233W, strain BNI4, stronger effect = lower value 0.892 | S. cerevisiae deletion strains, locus YNL250W, strain rad50, stronger effect = lower value 0.968 | S. cerevisiae deletion strains, locus YNL271C, strain bni1, stronger effect = lower value 0.945 | S. cerevisiae deletion strains, locus YNL298W, strain CLA4, stronger effect = lower value 0.94 | S. cerevisiae deletion strains, locus YNR052C, strain pop2, stronger effect = lower value 0.964 | S. cerevisiae deletion strains, locus YOL006C, strain TOP1, stronger effect = lower value 0.742 | S. cerevisiae deletion strains, locus YOL012C, strain htz1 0.945 | S. cerevisiae deletion strains, locus YOL147C, strain pex11, stronger effect = lower value 0.966 | S. cerevisiae deletion strains, locus YOR061W, strain CKA2, stronger effect = lower value 0.933 | S. cerevisiae deletion strains, locus YOR069W, strain VPS5, stronger effect = lower value 0.969 | S. cerevisiae deletion strains, locus YOR136W, strain idh2, stronger effect = lower value 0.98 | S. cerevisiae deletion strains, locus YOR144C, strain elg1, stronger effect = lower value 0.966 | S. cerevisiae deletion strains, locus YOR184W, strain ser1, stronger effect = lower value 0.876 | S. cerevisiae deletion strains, locus YOR316C, strain cot1, stronger effect = lower value 0.961 | S. cerevisiae deletion strains, locus YPL055C, strain LGE1, stronger effect = lower value 0.86 | S. cerevisiae deletion strains, locus YPR119W, strain clb2, stronger effect = lower value 0.977 | S. cerevisiae deletion strains, locus YPR141C, strain kar3, stronger effect = lower value 0.955 | S. cerevisiae deletion strains, locus YPR163C, strain tif3, stronger effect = lower value 0.931 | S. cerevisiae deletion strains, locus YPR167C, strain met16, stronger effect = lower value 0.954 | S. cerevisiae deletion strains, strain wtn01, stronger effect = lower value 0.962 | S. cerevisiae strains, strain wild type, stronger effect = lower value 0.95
active: S. cerevisiae deletion strains, locus YDL134C, strain PPH21, stronger effect = lower value 0.888 | S. cerevisiae deletion strains, locus YDR162C, strain NBP2, stronger effect = lower value 0.792 | S. cerevisiae deletion strains, locus YGL086W, strain mad1, stronger effect = lower value 0.929 | S. cerevisiae deletion strains, locus YKR001C, strain vps1, stronger effect = lower value 0.896 | S. cerevisiae deletion strains, locus YLR418C, strain cdc73, stronger effect = lower value 0.808 | S. cerevisiae deletion strains, locus YNL307C, strain MCK1, stronger effect = lower value 0.896
